Results published in PubChem BioAssay AID1159580 (chemical genetic matrix, 2015).
Hit rate of the full screen: of about 5,500 compounds, about 2,000 (36%) were called active. Not shown: some 18% with an inconclusive outcome. Rule as the data show it: active = normalized growth mostly below about 0.91 (no sharp cut-off); inconclusive = no clear call, values can overlap the other calls; inactive = mostly above about 0.92. The list shows a part of the results.

Assay: chemical genetic growth profiling, strain panel (AID 1159580);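 also: tested at 20 µM; growth read once vehicle control cultures reached saturation at 30 °C; 1 = growth at the plate median or of vehicle wells; lower values mean less growth of the strain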
Settings: growth OD

Measured: normalized growth

CC(C)NCC(O)c1ccc2ccccc2c1 (stereo not drawn)
inactive: S. cerevisiae deletion strains, locus YJR066W, strain TOR1, stronger effect = lower value 0.936 | S. cerevisiae deletion strains, locus YJR075W, strain HOC1, stronger effect = lower value 1.02 | S. cerevisiae deletion strains, locus YKL009W, strain mrt4, stronger effect = lower value 0.998 | S. cerevisiae deletion strains, locus YKL068W, stronger effect = lower value 0.997 | S. cerevisiae deletion strains, locus YKL085W, strain MDH1 (second series), stronger effect = lower value 0.996 | S. cerevisiae deletion strains, locus YKL085W, strain MDH1, stronger effect = lower value 0.996 | S. cerevisiae deletion strains, locus YKL160W, strain elf1, stronger effect = lower value 0.994 | S. cerevisiae deletion strains, locus YKR001C, strain vps1, stronger effect = lower value 1.03 | S. cerevisiae deletion strains, locus YKR026C, strain gcn3, stronger effect = lower value 1 | S. cerevisiae deletion strains, locus YKR091W, strain srl3, stronger effect = lower value 1 | S. cerevisiae deletion strains, locus YLL001W, strain dnm1, stronger effect = lower value 1 | S. cerevisiae deletion strains, locus YLL026W, stronger effect = lower value 0.998 | S. cerevisiae deletion strains, locus YLL041C, strain sdh2, stronger effect = lower value 0.998 | S. cerevisiae deletion strains, locus YLR027C, strain aat2, stronger effect = lower value 1 | S. cerevisiae deletion strains, locus YLR039C, strain RIC1, stronger effect = lower value 1.04 | S. cerevisiae deletion strains, locus YLR058C, strain SHM2, stronger effect = lower value 1.01 | S. cerevisiae deletion strains, locus YLR102C, strain apc9, stronger effect = lower value 0.988 | S. cerevisiae deletion strains, locus YLR113W, strain HOG1, stronger effect = lower value 1.05 | S. cerevisiae deletion strains, locus YLR221C, strain rsa3, stronger effect = lower value 1.02 | S. cerevisiae deletion strains, locus YLR258W, strain gsy2, stronger effect = lower value 0.996 | S. cerevisiae deletion strains, locus YLR262C, strain YPT6 (second series), stronger effect = lower value 0.984 | S. cerevisiae deletion strains, locus YLR262C, strain YPT6, stronger effect = lower value 1.07 | S. cerevisiae deletion strains, locus YLR268W, strain sec22, stronger effect = lower value 0.989 | S. cerevisiae deletion strains, locus YLR320W, strain mms22, stronger effect = lower value 1.01 | S. cerevisiae deletion strains, locus YLR330W, strain CHS5, stronger effect = lower value 1.01 | S. cerevisiae deletion strains, locus YLR342W, strain FKS1 (second series), stronger effect = lower value 1.03 | S. cerevisiae deletion strains, locus YLR342W, strain FKS1, stronger effect = lower value 0.999 | S. cerevisiae deletion strains, locus YLR357W, strain rsc2, stronger effect = lower value 0.984 | S. cerevisiae deletion strains, locus YLR370C, strain arc18, stronger effect = lower value 1.02 | S. cerevisiae deletion strains, locus YLR371W, strain rom2, stronger effect = lower value 0.989 | S. cerevisiae deletion strains, locus YLR384C, strain iki3, stronger effect = lower value 1 | S. cerevisiae deletion strains, locus YLR418C, strain cdc73, stronger effect = lower value 0.997 | S. cerevisiae deletion strains, locus YML016C, strain PPZ1, stronger effect = lower value 1 | S. cerevisiae deletion strains, locus YML032C, strain rad52, stronger effect = lower value 1.01 | S. cerevisiae deletion strains, locus YML120C, strain ndi1, stronger effect = lower value 0.991 | S. cerevisiae deletion strains, locus YML124C, strain tub3, stronger effect = lower value 0.991 | S. cerevisiae deletion strains, locus YMR058W, strain fet3, stronger effect = lower value 1 | S. cerevisiae deletion strains, locus YMR078C, strain ctf18, stronger effect = lower value 0.998 | S. cerevisiae deletion strains, locus YMR125W, strain sto1, stronger effect = lower value 0.982 | S. cerevisiae deletion strains, locus YMR129W, stronger effect = lower value 0.98 | S. cerevisiae deletion strains, locus YMR205C, strain PFK2, stronger effect = lower value 0.981 | S. cerevisiae deletion strains, locus YMR223W, strain ubp8, stronger effect = lower value 0.997 | S. cerevisiae deletion strains, locus YMR231W, strain pep5, stronger effect = lower value 1 | S. cerevisiae deletion strains, locus YMR307W, strain GAS1, stronger effect = lower value 1.06 | S. cerevisiae deletion strains, locus YNL067W, strain RPL9B, stronger effect = lower value 1.04 | S. cerevisiae deletion strains, locus YNL071W, strain lat1, stronger effect = lower value 1 | S. cerevisiae deletion strains, locus YNL153C, strain GIM3, stronger effect = lower value 1.05 | S. cerevisiae deletion strains, locus YNL183C, strain NPR1, stronger effect = lower value 0.968 | S. cerevisiae deletion strains, locus YNL209W, strain ssb2, stronger effect = lower value 1 | S. cerevisiae deletion strains, locus YNL233W, strain BNI4, stronger effect = lower value 1.04 | S. cerevisiae deletion strains, locus YNL248C, strain rpa49, stronger effect = lower value 0.998 | S. cerevisiae deletion strains, locus YNL250W, strain rad50, stronger effect = lower value 0.992 | S. cerevisiae deletion strains, locus YNL271C, strain bni1, stronger effect = lower value 1.01 | S. cerevisiae deletion strains, locus YNL298W, strain CLA4, stronger effect = lower value 1 | S. cerevisiae deletion strains, locus YNL307C, strain MCK1, stronger effect = lower value 0.994 | S. cerevisiae deletion strains, locus YNL322C, strain KRE1 (second series), stronger effect = lower value 1 | S. cerevisiae deletion strains, locus YNL322C, strain KRE1, stronger effect = lower value 1.01 | S. cerevisiae deletion strains, locus YNR049C, strain mso1, stronger effect = lower value 0.999 | S. cerevisiae deletion strains, locus YNR052C, strain pop2, stronger effect = lower value 0.997 | S. cerevisiae deletion strains, locus YOL012C, strain htz1 1.41 | S. cerevisiae deletion strains, locus YOL147C, strain pex11, stronger effect = lower value 1 | S. cerevisiae deletion strains, locus YOR001W, strain rrp6, stronger effect = lower value 1 | S. cerevisiae deletion strains, locus YOR061W, strain CKA2, stronger effect = lower value 1.01 | S. cerevisiae deletion strains, locus YOR069W, strain VPS5, stronger effect = lower value 1.01 | S. cerevisiae deletion strains, locus YOR070C, strain gyp1, stronger effect = lower value 1 | S. cerevisiae deletion strains, locus YOR080W, strain dia2, stronger effect = lower value 0.998 | S. cerevisiae deletion strains, locus YOR083W, strain WHI5, stronger effect = lower value 0.991 | S. cerevisiae deletion strains, locus YOR106W, strain vam3, stronger effect = lower value 1.04 | S. cerevisiae deletion strains, locus YOR136W, strain idh2, stronger effect = lower value 0.997 | S. cerevisiae deletion strains, locus YOR144C, strain elg1, stronger effect = lower value 0.99 | S. cerevisiae deletion strains, locus YOR184W, strain ser1, stronger effect = lower value 0.978 | S. cerevisiae deletion strains, locus YOR231W, strain MKK1, stronger effect = lower value 1.06 | S. cerevisiae deletion strains, locus YOR265W, strain rbl2, stronger effect = lower value 0.99 | S. cerevisiae deletion strains, locus YOR270C, strain vph1, stronger effect = lower value 1.02 | S. cerevisiae deletion strains, locus YOR290C, strain snf2, stronger effect = lower value 0.993 | S. cerevisiae deletion strains, locus YOR316C, strain cot1, stronger effect = lower value 0.992 | S. cerevisiae deletion strains, locus YPL051W, strain arl3, stronger effect = lower value 1.01 | S. cerevisiae deletion strains, locus YPL055C, strain LGE1, stronger effect = lower value 1.06 | S. cerevisiae deletion strains, locus YPL078C, strain atp4, stronger effect = lower value 1.01 | S. cerevisiae deletion strains, locus YPL106C, strain sse1, stronger effect = lower value 0.983 | S. cerevisiae deletion strains, locus YPL240C, strain hsp82, stronger effect = lower value 0.997 | S. cerevisiae deletion strains, locus YPL256C, strain CLN2, stronger effect = lower value 1.02 | S. cerevisiae deletion strains, locus YPR119W, strain clb2, stronger effect = lower value 0.99 | S. cerevisiae deletion strains, locus YPR141C, strain kar3, stronger effect = lower value 0.994 | S. cerevisiae deletion strains, locus YPR163C, strain tif3, stronger effect = lower value 0.99 | S. cerevisiae deletion strains, locus YPR167C, strain met16, stronger effect = lower value 0.989 | S. cerevisiae deletion strains, strain wtn01, stronger effect = lower value 1.03 | S. cerevisiae strains, strain wild type, stronger effect = lower value 1.01
